Assay results reported in ChEMBL document CHEMBL3433997, “St. Jude Leishmania screening dataset” (2016).

How the values were obtained:
Format in all cases: functional
[1] = target: Solute carrier family 2, facilitated glucose transporter member 1 (Homo sapiens) (UniProt P11166); experiment: ST_JUDE_LEISH: Cytotoxicity at 2uM final concentration against transgenic Leishmania Mexicana promastigotes LmGLUT1 that are glucose transport deficient and complemented with the human glucose transporter GLUT1. Activity is measured by DNA content using SYBR green in vitro
Sequence of Solute carrier family 2, facilitated glucose transporter member 1 (Homo sapiens) (P11166 whole entry): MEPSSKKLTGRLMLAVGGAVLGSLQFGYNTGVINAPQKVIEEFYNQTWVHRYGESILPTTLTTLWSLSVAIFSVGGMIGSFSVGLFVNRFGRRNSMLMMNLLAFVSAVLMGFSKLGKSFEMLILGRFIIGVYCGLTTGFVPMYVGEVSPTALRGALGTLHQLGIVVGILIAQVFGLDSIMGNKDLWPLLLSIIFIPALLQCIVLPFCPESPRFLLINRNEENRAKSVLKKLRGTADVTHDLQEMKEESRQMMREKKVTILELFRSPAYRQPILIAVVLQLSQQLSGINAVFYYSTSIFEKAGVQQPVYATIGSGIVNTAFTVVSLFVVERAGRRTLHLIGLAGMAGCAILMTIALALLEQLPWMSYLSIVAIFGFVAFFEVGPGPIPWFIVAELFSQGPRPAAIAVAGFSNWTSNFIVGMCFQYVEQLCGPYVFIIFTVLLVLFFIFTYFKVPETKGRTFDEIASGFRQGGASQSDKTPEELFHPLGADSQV

[2] = target: Hexose transporter 1 (Plasmodium falciparum) (UniProt O97467); experiment: ST_JUDE_LEISH: Cytotoxicity at 2uM final concentration against transgenic Leishmania Mexicana promastigotes LmPfHT that are glucose transport deficient and complemented with the Plasmodium falciparum hexose transporter. Activity is measured by DNA content using SYBR green in vitro
[3] = target: Glucose transporter (Leishmania mexicana) (UniProt O61059); experiment: ST_JUDE_LEISH: Cytotoxicity at 2uM final concentration against transgenic Leishmania Mexicana promastigotes LmGT2 that are glucose transport deficient and complemented with the L. Mexicana glucose transporter 2. Activity is measured by DNA content using SYBR green in vitro

Compound	inhibition [1] [%]	inhibition [2] [%]	inhibition [3] [%]
O=C(C=Cc1ccc(Cl)c(Cl)c1)NCCCCCN1CCCC(CCCNC(=O)c2ccc3c(c2)OCO3)C1 (stereo not drawn)	2.29	0.94	-0.94
O=C(NCCCCN1CCC(c2c[nH]c3ccccc23)CC1)c1ccc(-c2ccc(C(F)(F)F)cc2)cc1	0.97	0.63	-0.72
O=C(c1ccccc1)N1COCC(CCN2CCC(N3CCCC3)CC2)(c2ccc(Cl)c(Cl)c2)C1 (stereo not drawn)	2.71	-0.49	2.59
O=C(Nc1ccc(S(=O)(=O)N2CCCCC2)cc1)c1cc(-c2ccccc2O)n[nH]1	11.8	12	10.8
O=C(NCc1cccs1)[C@H](Cc1ccccc1)Nc1ccnc(NCCc2ccc(F)cc2)n1	11.2	9.62	9.52
c1cc(CN2CCN(CCN3CCOCC3)CC2)cc(-c2cccc(-c3nc4ccccc4[nH]3)c2)c1	-0.34	-0.24	-1.97
COc1ccc2nccc([C@@H](O)CN3CCC(NC(=O)c4cccc(-c5cc(C)no5)c4)CC3)c2c1	1.35	0.14	0.08
CC(=O)Oc1c(C(=O)C2CCC(C(C)(C)C)CC2)c(OC(C)=O)c2ccccc2c1OC(C)=O (stereo not drawn)	8.82	11.5	7.73
COc1cc2c(cc1OC)CN(CCCCNC(=O)c1ccc(NC(=O)c3cc(Cl)cc(Cl)c3)cc1)CC2	2.09	3.93	6.32
Cc1ccc(NC(=O)c2ccc(CN3CCCN(Cc4cccc(C#N)c4)CC3)cc2)cc1F	4.02	2.41	2.02
COC(=O)c1ccc(CC(C)NCC(O)c2ccc(C(O)CNC(C)Cc3ccc(C(=O)OC)cc3)cc2)cc1 (stereo not drawn)	-0.44	1.69	0.96
Nc1ncc(-c2ccc3nccc(-c4ccncc4)c3c2)cc1S(=O)(=O)N1CCCCC1	12.9	11.3	7.55
NS(=O)(=O)c1ccc(CNc2ccc3ncc(-c4ccc(Cl)cc4)n3n2)cc1	-0.09	0.08	-0.35
O=C(NCCc1ccccc1)N(Cc1ccccc1-c1cccc(CNC2CCCC2)c1)C1CCN(Cc2ccccc2)CC1	8.2	4.49	6.22
Cc1n[nH]c2cc(Nc3ccnc(Nc4ccc(CN5CCOCC5)cc4)n3)ccc12	12.7	9.89	14.2
CCC1(C)CC(CCNCc2ccccc2O)(c2ccccc2OC)CCO1 (stereo not drawn)	0.62	-0.31	0.88
